# Assay outcomes: PubChem, Milwaukee Institute for Drug Discovery
# In the library only some 6.9% were active in any assay of this set; here they are far more common.
# HCV NS3h FP: hepatitis C NS3 helicase inhibition, primary screen; NS3h Cy5-dT15 DNA binding, fluorescence polarization; inhibition, % at 100 µM; actives 1.6% (n = 16,000);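 active = inhibition above the average over every tested compound plus 3 SD, cut at about 40% in these data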
# Cy5 interf NS3h: counter-screen for HCV NS3 helicase inhibitors: fluorescence interference. Cy5-dT15 DNA with NS3h; actives lie on both sides; signal over control mean, under 1 quenches. fluorescence interference ratio at 100 µM. actives 6% (n = 16,000). AID 720488;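 active = compound fluorescence over control fluorescence at most 0.8, a quencher, or at least a set upper limit, an enhancer; inactive = ratio between 0.8 and the set upper limit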
# HCV NS3h conf: confirmation of hepatitis C virus NS3 helicase inhibitors; shares compounds with HCV NS3h FP; NS3h binding to Cy5-dT15 DNA, fluorescence polarization; inhibition, % at 100 µM; actives 20% (n = 240); AID 720485;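 active = percent inhibition of 50% or more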
# SSB-DNA FP CB: E. coli SSB-DNA binding inhibition, NS3h counter-screen. shares compounds with HCV NS3h FP. E. coli SSB binding Cy5-dT15, fluorescence polarization. inhibition, % at 100 µM. actives 40% (n = 240). AID 720486;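 active = inhibition of at least 50%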;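 also: displacers lower Cy5 polarization so higher inhibition means more SSB displaced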
# Target sequence (P0AGE0 whole entry, looked up): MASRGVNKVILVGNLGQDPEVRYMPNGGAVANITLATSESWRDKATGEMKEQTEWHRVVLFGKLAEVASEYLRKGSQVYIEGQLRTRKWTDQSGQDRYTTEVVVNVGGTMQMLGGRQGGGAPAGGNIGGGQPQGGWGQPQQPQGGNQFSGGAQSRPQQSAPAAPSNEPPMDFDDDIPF
# Cy5 SSB fluor CB: enhances or quenches Cy5-DNA fluorescence with E. coli SSB; actives 8% (n = 240); Cy5-dT15/E. coli SSB fluorescence interference; actives lie on both sides; fluorescence interference ratio at 100 µM; AID 720487; shares compounds with HCV NS3h FP;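 active = fluorescence interference ratio at or above 1.2, signal boosting, or at or below 0.8, signal quenching; inactive = ratio between 0.8 and 1.2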;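 also: ratio of compound well signal to mean negative control signal so 1 means no effect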
# Cy5 interf conf: Cy5 fluorescence interference, confirmation counter-screen. actives 44% (n = 240). fluorescence interference ratio at 100 µM, hits read low. Cy5-dT15 DNA/NS3h fluorescence interference counterscreen. AID 720489. shares compounds with HCV NS3h FP;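 active = fluorescence interference ratio at or below 0.8 quencher or at or above a set limitenhancer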;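 also: ratio of compound fluorescence to mean of negative controls so 1 means no interference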
# * marks the source's active call; other numbers are inactive results; + = active, no number.
SMILES,HCV NS3h FP,Cy5 interf NS3h,others
CC(=O)N(c1ccccc1)S(=O)(=O)c1ccc(Cl)cc1,2.8,1.04,
O=C(Nc1ccc(F)cc1)c1ccc([N+](=O)[O-])cc1,-10.7,1.05,
O=C(Nc1ccc(OCc2ccccc2)cc1)C(c1ccccc1)c1ccccc1,8.2,0.985,
C=C(C)C(=O)Nc1cccc(C(=O)c2cccc(NC(=O)C(=C)C)c2)c1,11.1,0.942,
COc1ccc(C(=O)c2coc3ccc(O)cc23)cc1,15.5,1.05,
Cc1cc(NS(=O)(=O)c2ccc(NC(=O)c3cccc(Br)c3)cc2)no1,5.2,0.966,
Cc1ccc(S(=O)(=O)Nc2cc(Cl)ccc2Cl)c(C)c1,8.0,0.957,
O=C(c1cc2n(n1)C(C(F)(F)F)CC(c1ccc(F)cc1)N2)N1CCCC1 (stereo not drawn),7.7,0.747*,
COc1ccc(OCCNc2cc(Cl)ccc2[N+](=O)[O-])cc1,5.6,1.07,
COc1cccc(OCCOc2c(Cl)cc(/C=C3/SC(=S)NC3=O)cc2OC)c1,69.6*,0.969,HCV NS3h conf=44.6;SSB-DNA FP CB=46.6;Cy5 SSB fluor CB=0.971;Cy5 interf conf=0.79*
O=C1CSC2(O1)C1CC3CC(C1)CC2C3 (stereo not drawn),4.6,1.04,
O=C1NC(=S)N(c2ccccc2)C(=O)/C1=C/c1ccc(O)c(Cl)c1,10.0,1.24*,
CCN(CC)c1ccc(/C=C2/C(=O)NC(=O)N(c3ccccc3)C2=O)cc1,86.3*,3.17*,HCV NS3h conf=29.8;SSB-DNA FP CB=26.0;Cy5 SSB fluor CB=1.64*;Cy5 interf conf=1.78*
Cc1cccc(C(=O)Nc2nc3ccc(Br)cc3s2)c1,7.3,1.12,
CC(C)CCNC(=O)c1ccc([N+](=O)[O-])cc1Cl,4.2,1.03,
O=C1NC(=O)N(c2ccc(Cl)cc2)C(=O)/C1=C/c1cc(Br)c(O)c([N+](=O)[O-])c1,21.5,1.07,HCV NS3h conf=42.5;SSB-DNA FP CB=75.7*;Cy5 SSB fluor CB=0.906;Cy5 interf conf=0.807
Cc1ccc(N=C2NC(=O)/C(=C/c3ccc(O)cc3)S2)cc1C,-3.9,0.938,
CC1=C(C(=O)Nc2ccccc2)C(c2cccs2)C(C#N)=C(SCC(=O)c2ccccc2)N1 (stereo not drawn),7.1,0.959,
O=C(NCc1ccc(Cl)cc1)c1ccc(I)cc1,20.8,0.976,
COCCOC(=O)c1c(C)oc2ccc(OCc3cccc(F)c3)cc12,8.8,0.927,
COc1ccccc1C(=O)NNC(=O)c1ccc([N+](=O)[O-])cc1,-1.3,1.03,
Cc1ccc(N2C(=O)NC(=O)/C(=C\c3ccc(Cl)cc3)C2=O)cc1,14.4,1.02,
O=[N+]([O-])c1ccc(/C(=N\O)c2ccncc2)cc1,-1.6,0.907,
COC(=O)c1cc(NC(=O)/C=C/c2ccc(Cl)cc2)cc(C(=O)OC)c1,7.5,0.922,
COc1ccc(/C=C2\C=C(c3ccc(C)cc3)OC2=O)cc1C,-3.4,0.972,
SMILES,HCV NS3h FP,Cy5 interf NS3h,others
CC(=O)NC(NC(=S)Nc1cccc(Cl)c1)C(Cl)(Cl)Cl (stereo not drawn),19.4,1.21*,
CCCC(C(=O)O)N1C(=O)/C(=C\c2ccc(-c3ccc([N+](=O)[O-])cc3)o2)SC1=S (stereo not drawn),84.1*,0.864,HCV NS3h conf=7.6;SSB-DNA FP CB=53.9*;Cy5 SSB fluor CB=0.816;Cy5 interf conf=0.705*
CCOC(=O)C1=C(C)N=c2s/c(=C\c3ccc4c(c3)OCO4)c(=O)n2C1c1ccc(F)cc1 (stereo not drawn),11.7,1.05,
COc1ccc(CCN/C=C2\CC(=O)NC2=O)cc1OC,-5.2,1.08,
CO/N=C(\c1nonc1N)N1CCN(c2ccc([N+](=O)[O-])cc2)CC1,14.4,0.962,
Cc1ccc(NC(=O)COc2ccc3ccccc3c2)cc1,11.0,1.35*,
NC1=NN(c2ccc(N)cc2)CC1,+,0.0757*,HCV NS3h conf=90.1*;SSB-DNA FP CB=100.0*;Cy5 SSB fluor CB=0*;Cy5 interf conf=0.0718*
Cc1ccc(N2C(=O)c3ccccc3NC2c2cccc(F)c2)cc1 (stereo not drawn),30.1,1.11,HCV NS3h conf=9.7;SSB-DNA FP CB=7.8;Cy5 SSB fluor CB=0.972;Cy5 interf conf=0.722*
COc1ccc2oc(C(Cl)(Cl)Cl)cc(=O)c2c1,1.0,0.913,
Cc1cc2nc(-c3ccc(NC(=S)NC(=O)c4ccco4)cc3)oc2cc1C,-7.2,1.06,
N/C(=N/OC(=O)c1ccccc1Br)c1ccc(Cl)cc1,11.0,0.997,
O=C1NC(=O)N(c2ccccc2)C(=O)/C1=C\c1ccc(-c2cccc(C(=O)O)c2)o1,50.8*,0.984,HCV NS3h conf=38.3;SSB-DNA FP CB=52.7*;Cy5 SSB fluor CB=0.919;Cy5 interf conf=0.921
COc1ccc2occ(C(=O)c3ccc([N+](=O)[O-])cc3)c2c1,4.7,1.05,
O=C(Oc1ccccc1C(=S)N1CCOCC1)c1ccc([N+](=O)[O-])cc1,1.6,0.889,
CS(=O)(=O)N(CC(O)Cn1c2ccc(Cl)cc2c2cc(Cl)ccc21)c1ccccc1 (stereo not drawn),12.8,0.949,
Cc1cc(C)nc(N=C(N)Nc2ccc(C(=O)O)cc2)n1,-14.1,1.07,
O=C1NC(=O)N(c2ccccc2Cl)C(=O)/C1=C\C=C\c1ccco1,61.5*,1.21*,HCV NS3h conf=51.0*;SSB-DNA FP CB=96.4*;Cy5 SSB fluor CB=1.24*;Cy5 interf conf=0.927
COc1ccccc1N1C(=O)C2C(C1=O)C1C=CC2C12CC2 (stereo not drawn),-5.5,0.985,
COc1ccc2occ(C(=O)c3ccccc3Cl)c(=O)c2c1,56.6*,1.04,HCV NS3h conf=25.6;SSB-DNA FP CB=7.8;Cy5 SSB fluor CB=0.989;Cy5 interf conf=0.878
C=CCN1C(=O)/C(=C/c2cccc(Br)c2)SC1=S,0.4,0.939,
CCOC(=O)c1c(NC(=O)/C=C/c2ccc(C)o2)sc(C)c1C,60.9*,0.995,HCV NS3h conf=2.3;SSB-DNA FP CB=2.9;Cy5 SSB fluor CB=0.971;Cy5 interf conf=0.739*
N/C(Cc1ccc(Cl)cc1Cl)=N/OC(=O)COc1ccccc1,-1.7,1.02,
Cc1cccc(N2C(=O)NC(=O)/C(=C\c3ccc(O)c(Cl)c3)C2=O)c1,64.7*,1.02,HCV NS3h conf=18.2;SSB-DNA FP CB=28.4;Cy5 SSB fluor CB=0.958;Cy5 interf conf=0.962
CC(O)c1cccc(NC(=O)c2cc3n(n2)C(C(F)(F)F)CC(c2ccc(F)cc2)N3)c1 (stereo not drawn),14.7,0.959,
CCc1c(C#N)c(N)nc(SCC(=O)c2ccc(-c3ccccc3)cc2)c1C#N,3.2,1.05,
SMILES,HCV NS3h FP,Cy5 interf NS3h,others
Cc1ccc(OCCOc2ccc(Cl)cc2/C=C2/SC(=S)N(C)C2=O)cc1,45.8*,0.914,HCV NS3h conf=1.3;SSB-DNA FP CB=10.2;Cy5 SSB fluor CB=1.06;Cy5 interf conf=0.8*
Cc1ccc(N2C(=O)CC(NCc3cccc(Cl)c3)C2=O)cc1 (stereo not drawn),-0.3,1.11,
O=C(NC(NC(=S)Nc1cccc2ccccc12)C(Cl)(Cl)Cl)c1ccccc1 (stereo not drawn),8.1,0.901,
CC(=C(C#N)C#N)c1ccc2c(c1)OCCO2,2.0,0.974,
CCOC(=O)c1ccc(NC(=O)CN(c2cccc(Br)c2)S(=O)(=O)c2ccccc2)cc1,9.7,0.943,
O=C1c2ccc(S(=O)(=O)c3ccc4c(c3)C(=O)N(CCCO)C4=O)cc2C(=O)N1CCCO,6.9,0.997,
COc1ccc(OC)c(N2C(=O)NC(=O)/C(=C/C=C/c3ccccc3)C2=O)c1,48.8*,0.922,HCV NS3h conf=21.4;SSB-DNA FP CB=32.0;Cy5 SSB fluor CB=0.977;Cy5 interf conf=0.827
Cc1nnc(C)n1/N=C\c1ccc(Br)cc1,4.6,0.933,
O=C1c2cccc3cccc(c23)C(=O)N1/N=C\c1ccc(Br)cc1,-53.1,0.858,
Cc1c(Cc2ccccc2)c(=O)oc2c(C)c(OCC(=O)N(C)C)ccc12,12.9,0.939,
O=C(CSc1nnc(-c2ccc(Br)cc2)o1)NCc1ccccc1,8.8,1.04,
